# Measured values: ChEMBL document CHEMBL2218924, “A broad activity screen in support of a chemogenomic map for kinase signalling research and drug discovery” (Biochem J, 2013)
# Experiments:
# [1] = biological target: Tyrosine-protein kinase SYK (Homo sapiens) (UniProt P43405); conditions: at 10 µM
# [2] = biological target: T1, Mitogen-activated protein kinase kinase kinase 7 (Homo sapiens) (UniProt O43318); conditions: at 1 µM
# T1 sequence (whole entry): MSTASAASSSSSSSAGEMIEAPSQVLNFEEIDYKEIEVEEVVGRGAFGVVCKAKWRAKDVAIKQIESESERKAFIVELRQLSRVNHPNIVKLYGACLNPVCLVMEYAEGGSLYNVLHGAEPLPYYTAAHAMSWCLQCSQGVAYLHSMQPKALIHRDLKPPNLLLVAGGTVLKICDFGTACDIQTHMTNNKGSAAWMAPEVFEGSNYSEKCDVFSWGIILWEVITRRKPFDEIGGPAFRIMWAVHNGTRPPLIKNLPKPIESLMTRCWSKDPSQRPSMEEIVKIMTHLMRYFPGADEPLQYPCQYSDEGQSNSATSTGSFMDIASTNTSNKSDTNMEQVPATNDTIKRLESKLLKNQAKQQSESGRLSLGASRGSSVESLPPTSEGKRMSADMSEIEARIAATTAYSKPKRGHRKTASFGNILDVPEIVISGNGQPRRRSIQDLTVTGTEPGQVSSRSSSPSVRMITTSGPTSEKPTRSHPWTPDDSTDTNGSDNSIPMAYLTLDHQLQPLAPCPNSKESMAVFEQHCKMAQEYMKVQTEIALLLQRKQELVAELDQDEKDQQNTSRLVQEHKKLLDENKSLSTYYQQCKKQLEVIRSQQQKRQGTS
# [3] = biological target: T1, Mitogen-activated protein kinase kinase kinase 7 (Homo sapiens); conditions: at 10 µM
# [4] = biological target: T2, Serine/threonine-protein kinase TAO1 (Homo sapiens) (UniProt Q7L7X3); conditions: at 1 µM
# T2 sequence (whole entry): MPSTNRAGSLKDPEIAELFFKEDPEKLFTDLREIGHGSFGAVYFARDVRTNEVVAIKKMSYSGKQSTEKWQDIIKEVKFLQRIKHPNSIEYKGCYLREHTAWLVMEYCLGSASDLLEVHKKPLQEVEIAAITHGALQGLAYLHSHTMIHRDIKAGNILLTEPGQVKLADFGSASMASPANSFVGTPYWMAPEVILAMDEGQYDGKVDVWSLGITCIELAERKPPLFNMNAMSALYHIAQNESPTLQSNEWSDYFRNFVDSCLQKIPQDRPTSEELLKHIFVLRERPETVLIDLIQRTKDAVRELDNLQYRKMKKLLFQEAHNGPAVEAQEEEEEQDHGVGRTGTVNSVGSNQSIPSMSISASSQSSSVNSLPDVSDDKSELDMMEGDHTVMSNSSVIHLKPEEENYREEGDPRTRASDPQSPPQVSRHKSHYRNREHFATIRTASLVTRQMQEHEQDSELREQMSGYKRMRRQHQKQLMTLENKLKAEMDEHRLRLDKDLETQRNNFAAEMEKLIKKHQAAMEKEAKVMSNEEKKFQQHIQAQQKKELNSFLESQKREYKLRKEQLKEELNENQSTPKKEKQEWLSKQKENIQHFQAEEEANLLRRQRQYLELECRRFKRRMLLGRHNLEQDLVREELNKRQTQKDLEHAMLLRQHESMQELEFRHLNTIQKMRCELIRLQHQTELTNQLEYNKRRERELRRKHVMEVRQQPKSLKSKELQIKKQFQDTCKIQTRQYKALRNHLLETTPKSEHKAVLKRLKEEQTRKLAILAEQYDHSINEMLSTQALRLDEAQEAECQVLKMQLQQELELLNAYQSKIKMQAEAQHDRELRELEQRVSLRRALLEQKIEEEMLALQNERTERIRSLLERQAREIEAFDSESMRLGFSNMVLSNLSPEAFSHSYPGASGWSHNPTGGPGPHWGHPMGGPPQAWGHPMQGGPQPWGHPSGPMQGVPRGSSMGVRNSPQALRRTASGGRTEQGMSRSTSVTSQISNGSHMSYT
# [5] = biological target: T2, Serine/threonine-protein kinase TAO1 (Homo sapiens); conditions: at 10 µM
# [6] = biological target: T3, Serine/threonine-protein kinase TAO2 (Homo sapiens) (UniProt Q9UL54); conditions: at 1 µM
# T3 sequence (whole entry): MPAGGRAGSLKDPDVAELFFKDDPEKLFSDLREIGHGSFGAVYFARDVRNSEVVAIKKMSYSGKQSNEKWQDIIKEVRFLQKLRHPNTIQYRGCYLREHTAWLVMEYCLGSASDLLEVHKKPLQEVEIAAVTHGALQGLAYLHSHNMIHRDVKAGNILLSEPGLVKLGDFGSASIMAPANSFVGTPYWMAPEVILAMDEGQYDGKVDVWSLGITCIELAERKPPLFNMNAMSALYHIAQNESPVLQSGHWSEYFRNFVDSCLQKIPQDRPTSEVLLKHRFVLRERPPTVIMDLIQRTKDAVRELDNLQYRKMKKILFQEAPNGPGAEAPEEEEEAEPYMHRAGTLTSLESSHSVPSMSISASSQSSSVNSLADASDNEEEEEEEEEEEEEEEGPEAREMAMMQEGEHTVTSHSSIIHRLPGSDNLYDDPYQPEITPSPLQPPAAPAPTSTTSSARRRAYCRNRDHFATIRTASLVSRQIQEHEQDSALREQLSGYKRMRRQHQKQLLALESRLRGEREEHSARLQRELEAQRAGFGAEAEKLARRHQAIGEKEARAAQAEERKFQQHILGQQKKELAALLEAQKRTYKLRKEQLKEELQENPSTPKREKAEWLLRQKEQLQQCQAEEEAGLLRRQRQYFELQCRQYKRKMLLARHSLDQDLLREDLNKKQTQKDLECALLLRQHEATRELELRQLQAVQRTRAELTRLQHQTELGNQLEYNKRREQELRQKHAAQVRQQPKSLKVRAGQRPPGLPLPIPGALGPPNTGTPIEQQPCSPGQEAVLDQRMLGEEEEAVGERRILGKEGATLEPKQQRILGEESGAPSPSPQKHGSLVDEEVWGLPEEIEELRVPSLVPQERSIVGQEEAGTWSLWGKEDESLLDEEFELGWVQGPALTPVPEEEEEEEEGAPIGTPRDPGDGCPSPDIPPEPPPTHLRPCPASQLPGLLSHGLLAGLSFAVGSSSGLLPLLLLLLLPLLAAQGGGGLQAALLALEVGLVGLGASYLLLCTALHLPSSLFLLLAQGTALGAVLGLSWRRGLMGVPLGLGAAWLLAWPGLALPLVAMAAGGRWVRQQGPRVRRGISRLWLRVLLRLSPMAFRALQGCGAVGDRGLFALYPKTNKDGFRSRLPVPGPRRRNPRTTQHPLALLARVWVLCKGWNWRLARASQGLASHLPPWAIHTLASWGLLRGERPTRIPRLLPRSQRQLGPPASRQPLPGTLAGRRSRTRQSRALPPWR
# [7] = biological target: T3, Serine/threonine-protein kinase TAO2 (Homo sapiens); conditions: at 10 µM
# [8] = biological target: T4, Serine/threonine-protein kinase TAO3 (Homo sapiens) (UniProt Q9H2K8); conditions: at 1 µM
# T4 sequence (whole entry): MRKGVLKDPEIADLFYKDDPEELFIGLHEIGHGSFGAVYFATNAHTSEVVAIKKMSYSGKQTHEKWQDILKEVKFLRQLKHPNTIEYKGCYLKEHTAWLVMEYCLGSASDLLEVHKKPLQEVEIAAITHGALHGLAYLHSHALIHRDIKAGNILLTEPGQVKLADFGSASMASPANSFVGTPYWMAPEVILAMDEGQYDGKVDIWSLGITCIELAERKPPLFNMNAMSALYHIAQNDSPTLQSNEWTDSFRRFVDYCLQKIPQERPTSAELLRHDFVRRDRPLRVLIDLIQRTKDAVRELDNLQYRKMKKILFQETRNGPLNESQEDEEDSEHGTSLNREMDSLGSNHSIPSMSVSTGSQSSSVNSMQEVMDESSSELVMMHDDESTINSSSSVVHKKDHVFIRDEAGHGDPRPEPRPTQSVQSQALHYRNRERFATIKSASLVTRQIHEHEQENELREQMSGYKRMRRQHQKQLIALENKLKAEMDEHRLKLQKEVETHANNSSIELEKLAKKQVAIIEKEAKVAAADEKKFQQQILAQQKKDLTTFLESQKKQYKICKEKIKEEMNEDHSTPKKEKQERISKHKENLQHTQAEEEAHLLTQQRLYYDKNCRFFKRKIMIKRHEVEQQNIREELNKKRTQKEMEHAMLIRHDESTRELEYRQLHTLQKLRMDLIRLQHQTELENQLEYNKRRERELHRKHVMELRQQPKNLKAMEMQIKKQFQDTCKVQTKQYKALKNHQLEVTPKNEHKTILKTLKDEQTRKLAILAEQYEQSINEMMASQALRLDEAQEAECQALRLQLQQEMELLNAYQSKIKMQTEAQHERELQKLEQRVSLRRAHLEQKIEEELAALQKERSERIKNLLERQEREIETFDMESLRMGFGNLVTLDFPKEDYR
# [9] = biological target: T4, Serine/threonine-protein kinase TAO3 (Homo sapiens); conditions: at 10 µM
# [10] = biological target: T5, Serine/threonine-protein kinase TBK1 (Homo sapiens) (UniProt Q9UHD2); conditions: at 1 µM
# T5 sequence (whole entry): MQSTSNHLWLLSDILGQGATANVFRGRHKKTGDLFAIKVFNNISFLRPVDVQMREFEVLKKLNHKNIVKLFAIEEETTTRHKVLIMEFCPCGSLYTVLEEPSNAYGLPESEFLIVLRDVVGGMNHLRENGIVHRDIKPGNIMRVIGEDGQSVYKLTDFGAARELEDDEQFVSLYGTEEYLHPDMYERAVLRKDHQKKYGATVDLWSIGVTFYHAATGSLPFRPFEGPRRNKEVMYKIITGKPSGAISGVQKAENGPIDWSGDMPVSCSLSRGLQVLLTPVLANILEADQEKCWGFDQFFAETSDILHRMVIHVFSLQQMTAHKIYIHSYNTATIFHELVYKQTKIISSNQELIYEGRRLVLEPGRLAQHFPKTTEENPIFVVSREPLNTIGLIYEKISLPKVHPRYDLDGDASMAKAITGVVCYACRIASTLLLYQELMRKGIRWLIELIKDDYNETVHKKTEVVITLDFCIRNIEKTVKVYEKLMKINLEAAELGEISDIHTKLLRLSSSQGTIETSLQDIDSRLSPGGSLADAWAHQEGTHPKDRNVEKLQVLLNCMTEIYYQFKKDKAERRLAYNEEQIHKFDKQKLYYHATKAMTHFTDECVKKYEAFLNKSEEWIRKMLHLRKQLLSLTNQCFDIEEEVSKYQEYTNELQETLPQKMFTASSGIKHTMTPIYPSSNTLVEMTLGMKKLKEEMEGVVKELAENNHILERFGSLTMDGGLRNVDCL
compound,measurement,setting,value
Cn1cc(/C=C2\C(=O)Nc3ccc(S(N)(=O)=O)cc32)c2ccccc21,residual activity,[1],28%
same,residual activity,[2],92%
same,residual activity,[3],77%
same,residual activity,[4],74%
same,residual activity,[5],37%
same,residual activity,[6],100%
same,residual activity,[7],88%
same,residual activity,[8],74%
same,residual activity,[9],66%
same,residual activity,[10],8%
